# Measured values published in PubChem BioAssay.
# Active and inactive are the calls of the source. Unless noted, no rule for the calls is given here.
# What was measured:
# [1] = anti-His antibody binders, primary screen, artefact control for SMM control protein annotation, biochemical, small-molecule microarray, 635 nm fluorescence (AID 1128); details: anti-His Alexa647 antibody binding, higher = more signal;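 also: score merges feature fluorescence with signal-to-noise for each printed compound spot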
# [2] = tested on: Human papillomavirus type 1a E7 protein (residues 1-88); test: HPV1a E7 small-molecule binders, primary screen, biochemical, small-molecule microarray, residues 1-88, 635 nm (AID 1129); details: small-molecule microarray binding, fluorescence 635 nm; higher = more signal
# [3] = biological target: Focal adhesion kinase 1 (Homo sapiens) (UniProt Q05397); test: small-molecule microarray binders of FAK, primary screen, biochemical, 635/667 nm fluorescence, BSA, DTT (AID 1130); details: PTK2 binding, 635 nm fluorescence, higher = more signal;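 also: composite of spot emission at 667 nm and signal to noise over triplicate slides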
# Focal adhesion kinase 1 (Homo sapiens), sequence (Q05397 whole entry, looked up): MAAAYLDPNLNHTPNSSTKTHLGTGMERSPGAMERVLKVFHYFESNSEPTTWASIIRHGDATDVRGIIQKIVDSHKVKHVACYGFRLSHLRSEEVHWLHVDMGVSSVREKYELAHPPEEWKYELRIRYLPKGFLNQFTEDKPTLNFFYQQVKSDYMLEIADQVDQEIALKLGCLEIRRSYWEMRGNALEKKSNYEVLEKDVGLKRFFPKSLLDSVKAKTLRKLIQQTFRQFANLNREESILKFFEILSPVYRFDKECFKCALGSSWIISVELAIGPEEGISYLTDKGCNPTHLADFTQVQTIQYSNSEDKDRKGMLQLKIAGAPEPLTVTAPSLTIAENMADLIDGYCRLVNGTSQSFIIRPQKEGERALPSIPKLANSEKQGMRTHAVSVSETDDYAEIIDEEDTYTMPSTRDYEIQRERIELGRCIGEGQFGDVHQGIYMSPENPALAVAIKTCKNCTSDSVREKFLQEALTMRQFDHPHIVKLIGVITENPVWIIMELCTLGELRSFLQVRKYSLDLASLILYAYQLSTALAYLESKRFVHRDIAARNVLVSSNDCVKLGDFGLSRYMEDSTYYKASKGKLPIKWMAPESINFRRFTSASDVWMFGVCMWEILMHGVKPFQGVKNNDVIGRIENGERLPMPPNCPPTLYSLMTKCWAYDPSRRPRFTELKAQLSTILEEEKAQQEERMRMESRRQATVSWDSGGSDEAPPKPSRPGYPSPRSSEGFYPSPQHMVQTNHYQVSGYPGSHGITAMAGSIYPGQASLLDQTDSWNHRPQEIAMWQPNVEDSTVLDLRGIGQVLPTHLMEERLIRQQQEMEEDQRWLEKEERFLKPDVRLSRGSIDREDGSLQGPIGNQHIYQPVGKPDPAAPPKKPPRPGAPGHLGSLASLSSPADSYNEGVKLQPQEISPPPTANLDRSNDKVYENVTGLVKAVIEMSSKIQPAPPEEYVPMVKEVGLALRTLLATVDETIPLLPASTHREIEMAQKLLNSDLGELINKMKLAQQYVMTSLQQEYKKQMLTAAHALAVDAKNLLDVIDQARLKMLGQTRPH
# [4] = tested on: Fibrinogen (Alexa647-labelled); test: fibrinogen binders on compound microarrays, profiling panel, artefact control for SMM control-protein annotation, biochemical, small-molecule microarray, 635/667 nm fluorescence (AID 1131); details: fibrinogen-A647 binding fluorescence, higher = more signal;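 also: z-score merges 667 nm fluorescence with per-spot signal-to-noise over triplicate slides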
# [5] = biological target: Follistatin (Homo sapiens) (UniProt P19883); test: follistatin binders on small-molecule microarrays, primary screen, biochemical, small-molecule microarray, 635/667 nm fluorescence (AID 1132); details: FST binding, 635 nm fluorescence, higher = more signal
# Follistatin (Homo sapiens), sequence (P19883 whole entry, looked up): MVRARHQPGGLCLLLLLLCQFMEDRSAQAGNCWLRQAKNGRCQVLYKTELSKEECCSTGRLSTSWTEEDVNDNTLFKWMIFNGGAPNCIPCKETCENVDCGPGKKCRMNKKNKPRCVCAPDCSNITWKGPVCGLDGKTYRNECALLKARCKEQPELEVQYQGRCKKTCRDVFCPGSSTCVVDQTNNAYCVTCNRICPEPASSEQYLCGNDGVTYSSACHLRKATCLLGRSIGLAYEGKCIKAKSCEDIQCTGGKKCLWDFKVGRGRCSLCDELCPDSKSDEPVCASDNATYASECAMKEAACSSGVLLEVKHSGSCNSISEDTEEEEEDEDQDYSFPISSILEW
# [6] = biological target: Fibroblast growth factor 2 (Homo sapiens) (UniProt P09038); test: FGF2 binders on small-molecule microarrays, primary screen, biochemical, small-molecule microarray, 635/667 nm fluorescence (AID 1133); details: small-molecule microarray binding, FGF2, fluorescence 635/667; higher = more signal
# Fibroblast growth factor 2 (Homo sapiens), sequence (P09038 whole entry, looked up): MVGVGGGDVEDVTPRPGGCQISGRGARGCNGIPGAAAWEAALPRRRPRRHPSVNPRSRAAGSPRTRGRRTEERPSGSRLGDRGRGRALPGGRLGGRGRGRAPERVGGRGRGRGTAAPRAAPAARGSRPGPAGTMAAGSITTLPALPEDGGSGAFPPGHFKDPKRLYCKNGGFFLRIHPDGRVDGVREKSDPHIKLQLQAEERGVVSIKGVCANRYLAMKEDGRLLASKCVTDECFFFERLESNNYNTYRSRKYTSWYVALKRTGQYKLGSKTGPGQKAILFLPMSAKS
# [7] = mitochondrial membrane potential change in A549 cells, profiling panel, cell-based, JC-1 fluorescence, basal, 24 h, 100 nL (AID 1138); details: higher = more signal;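 also: A549 lung adenocarcinoma cells under basal conditions with no added stimulus; test concentration not given here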
# [8] = tested on: Lefty1; test: Lefty1 binders on small-molecule microarrays, primary screen, biochemical, small-molecule microarray, 635/667 nm fluorescence (AID 1139); details: small-molecule microarray binding, fluorescence 635/667; higher = more signal
# [9] = tested on: wheat germ agglutinin (Triticum aestivum), Alexa647-labelled; test: wheat germ agglutinin binders on compound microarrays, profiling panel, artefact control for SMM control-protein annotation, biochemical, small-molecule microarray, 635/667 nm fluorescence (AID 1140); details: WGA-A647 binding, 635 nm fluorescence, higher = more signal;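 also: score merges 667 nm feature emission with signal to noise over triplicate slides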
# [10] = biological target: Luciferin 4-monooxygenase (Photinus pyralis) (UniProt P08659); test: firefly luciferase enzyme inhibitors, primary screen, biochemical, luminescence, purified enzyme, 2006 set (AID 1141); details: SteadyGlo luminescence, 30 min, higher = more signal, called active from +8 up or from −8 down;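 also: cell-free assay with purified firefly luciferase at 100 ng per well in PBS; test concentration not given here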
# Luciferin 4-monooxygenase (Photinus pyralis), sequence (P08659 whole entry, looked up): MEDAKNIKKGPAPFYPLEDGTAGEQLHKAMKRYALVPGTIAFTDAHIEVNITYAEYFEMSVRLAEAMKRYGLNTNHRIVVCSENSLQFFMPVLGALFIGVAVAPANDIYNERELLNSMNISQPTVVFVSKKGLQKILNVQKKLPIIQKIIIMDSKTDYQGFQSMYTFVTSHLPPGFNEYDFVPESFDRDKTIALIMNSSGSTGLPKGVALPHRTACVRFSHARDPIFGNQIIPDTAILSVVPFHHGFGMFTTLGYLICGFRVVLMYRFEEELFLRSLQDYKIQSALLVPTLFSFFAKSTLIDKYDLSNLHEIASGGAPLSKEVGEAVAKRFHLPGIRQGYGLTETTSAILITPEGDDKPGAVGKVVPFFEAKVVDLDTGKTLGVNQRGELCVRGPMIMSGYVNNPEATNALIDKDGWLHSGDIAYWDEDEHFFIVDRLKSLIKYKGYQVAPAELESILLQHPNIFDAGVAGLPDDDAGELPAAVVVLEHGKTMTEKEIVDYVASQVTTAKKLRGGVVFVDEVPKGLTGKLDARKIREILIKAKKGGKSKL
# [11] = tested on: Wnt5a (protein binding on small-molecule microarray); test: Wnt5a binders on small-molecule microarray, primary screen, biophysical, 635/667 nm fluorescence (AID 1142); details: 635 nm fluorescence, higher = more signal;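 also: fluorescence read at 667 nm with signal to noise per printed feature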
# [12] = cell viability in Huh7 cells, primary screen, cytotoxicity control for HCV replication inhibitor project, CellTiter-Glo luminescence, basal, 48 h (AID 1143); details: Huh7 HCV replicon, higher = more signal, called active from +8 up or from −8 down;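 also: Huh7 hepatoma cells carrying a hepatitis C replication reporter with no stimulus; test concentration not given here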
# [13] = P. aeruginosa biofilm formation inhibitors, primary screen, PAO1 strain, BacTiter-Glo luminescence, LB-PBS (AID 1144); details: 12 h, higher = more signal
# [14] = CREB reporter modulators without forskolin, primary screen, cell-based, PC12, CRE-LacZ reporter, unstimulated (AID 1145); details: no forskolin, luminescence, 4.5 h, higher = more signal, called active from +8 up or from −8 down
# [15] = CREB reporter modulators under forskolin, primary screen, cell-based, PC12, CRE-LacZ reporter, forskolin-stimulated (AID 1146); details: luminescence, 4.5 h, higher = more signal, called active from +8 up or from −8 down;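 also: PC12 cells with 6xCRE LacZ reporter stimulated by forskolin 10 µM; beta-galactosidase reporter signal reflecting CREB driven transcription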
# [16] = biological target: Streptavidin (Streptomyces avidinii) (UniProt P22629); test: streptavidin binders on small-molecule microarray, primary screen, artefact control for SMM compound annotation, biophysical, 635/667 nm fluorescence (AID 1147); details: streptavidin binding, higher = more signal;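 also: signal reflects streptavidin binding to arrayed compounds as a control protein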
# Streptavidin (Streptomyces avidinii), sequence (P22629 whole entry, looked up): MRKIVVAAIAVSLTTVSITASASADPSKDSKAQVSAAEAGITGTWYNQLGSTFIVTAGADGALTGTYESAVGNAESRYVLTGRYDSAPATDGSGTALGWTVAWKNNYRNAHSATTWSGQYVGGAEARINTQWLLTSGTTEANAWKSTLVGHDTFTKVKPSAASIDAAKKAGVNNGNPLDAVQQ
# [17] = small-molecule binders of probe aInhba, primary screen, biochemical, small-molecule microarray, 635/667 nm fluorescence (AID 1148); details: higher = more signal;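 also: score merges 667nm spot fluorescence with signal-to-noise for antibody binding to printed compounds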
# [18] = biological target: Torsin-1A (Homo sapiens) (UniProt O14656); test: torsin A binders from cell lysate, primary screen, small-molecule microarray, wild-type, 635/667 nm (AID 1149); details: COS7 hTOR1A-WT lysate, 635 nm fluorescence, higher = more signal
# Torsin-1A (Homo sapiens), sequence (O14656 whole entry, looked up): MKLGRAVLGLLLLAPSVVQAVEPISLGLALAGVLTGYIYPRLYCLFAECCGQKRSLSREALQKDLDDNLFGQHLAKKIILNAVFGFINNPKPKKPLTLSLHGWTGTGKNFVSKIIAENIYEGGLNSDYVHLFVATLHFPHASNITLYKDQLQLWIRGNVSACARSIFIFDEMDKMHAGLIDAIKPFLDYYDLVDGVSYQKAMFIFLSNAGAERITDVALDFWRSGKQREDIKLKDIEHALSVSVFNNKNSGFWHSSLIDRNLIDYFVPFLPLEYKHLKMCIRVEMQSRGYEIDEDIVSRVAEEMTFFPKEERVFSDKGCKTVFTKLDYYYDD
# [19] = biological target: Torsin-1A (Homo sapiens) (UniProt O14656); test: small-molecule binders of mutant TOR1A in lysate, primary screen, cell lysate, small-molecule microarray, COS7 lysate, 635/667 nm fluorescence (AID 1150); details: COS7 hTOR1A mutant lysate, 635 nm fluorescence, higher = more signal;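 also: score pools 667 nm emission and signal to noise measuring lysate protein binding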
# [20] = tested on: Sonic hedgehog protein (Shh); test: small-molecule binders of Shh protein, primary screen, biochemical, small-molecule microarray, 635/667 nm fluorescence (AID 1151); details: small-molecule microarray binding, 635 nm fluorescence; higher = more signal;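 also: Shh protein binding to compounds spotted on small-molecule microarray slides; score combines spot fluorescence intensity with signal-to-noise across triplicate slides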
SMILES,composite z-score [1],composite z-score [2],composite z-score [3],composite z-score [4],composite z-score [5],composite z-score [6],z-score [7],composite z-score [8],composite z-score [9],z-score [10],composite z-score [11],z-score [12],z-score [13],z-score [14],z-score [15],composite z-score [16],composite z-score [17],composite z-score [18],composite z-score [19],composite z-score [20]
CC(C)C[C@@H]1NC(=O)[C@H]2C[C@@H](C(=O)NCCCCCN)[C@@H](c3cccc(OCCO)c3)N2C1=O,1.22,0.334,-0.0639,0.133,-0.214,0.181,0.34,-0.813,0.817,-1.07 (inactive),-0.0295,-0.707 (inactive),-0.887 (inactive),0.273 (inactive),-0.673 (inactive),-0.174,-0.008,0.67,0.207,-0.414
O=C1C2C=CC(C(O)c3cc(C(F)(F)F)cc(C(F)(F)F)c3)N(Nc3ccccc3F)C2C(=O)N1c1ccccc1 (stereo not given),-0.102,1.21,0.76,0.847,0.21,-0.215,-1.58,-0.173,0.416,0.668 (inactive),0.17,-3.68 (inactive),-0.476 (inactive),0.626 (inactive),-0.0442 (inactive),0.714,0.385,-0.0067,0.379,-0.685
C=C(C)C1CCC(C(O)C2C=CC3C(=O)N(C)C(=O)C3N2Nc2cc(OC)c(OC)c(OC)c2)CC1 (stereo not given),1.23,1.24,0.573,0.723,1.31,0.425,0.444,0.677,0.504,-1.07 (inactive),0.109,0.454 (inactive),0.253 (inactive),0.243 (inactive),0.516 (inactive),0.889,0.222,-0.0834,0.44,1.11
C[C@]1(C(=O)NCC(F)(F)F)c2ccccc2C(=O)N(Cc2ccccc2)[C@H]1c1ccc(CO)cc1,1.09,-0.634,-0.712,-1.32,-0.684,-1.02,-0.0626,-1.25,-0.68,0.857 (inactive),-0.398,-1.48 (inactive),-0.0817 (inactive),-0.179 (inactive),0.112 (inactive),-0.726,-0.0719,-0.938,0.808,-1.32
CCCCC(=C=CC[C@H](O)c1ccc(OCCO)cc1)C[C@H](O)COCc1ccccc1,0.522,0.0648,0.477,-0.56,0.163,0.501,2.19,0.235,-0.0019,-1.22 (inactive),-0.0866,-0.92 (inactive),0.403 (inactive),10.3 (active),0.434 (inactive),-0.499,-0.145,-0.327,0.388,0.571
C=C(COC)C(=O)CC[C@@H](OC(=O)c1cccnc1)c1ccccc1OCCO,2.06,0.284,-0.54,0.555,0.974,1,-0.0536,0.139,0.287,-5.44 (inactive),0.125,-3.79 (inactive),0.291 (inactive),19.7 (active),16.4 (active),-0.126,0.0355,0.882,1.14,0.786
C=C(/C(=C/C[C@H](OC(=O)c1ccncc1)c1cccc(OCCO)c1)c1cnc2ccccc2c1)C(C)C,0.291,0.952,0.807,0.247,1.46,1.85,0.945,1.6,1.33,-0.799 (inactive),0.518,-7.81 (inactive),0.503 (inactive),30.3 (active),-0.386 (inactive),0.929,-0.05,-0.382,-0.22,2.23
CCOC(=O)C1=C[C@@H](C(C)(C)C)N(S(=O)(=O)c2ccc(C)cc2)[C@H]1c1ccccc1,0.761,1.16,0.329,0.706,1.11,0.136,2.21,0.523,1.09,0.756 (inactive),0.251,-4.44 (inactive),1.43 (inactive),0.696 (inactive),-0.276 (inactive),1.29,0.27,0.0214,0.611,0.871
[N-]=[N+]=NCc1ccccc1[C@H]1OC(c2ccc(OCCCO)cc2)=N[C@@]1(Cc1ccccc1)C(=O)NCCN1CCOCC1,2.04,1.26,0.514,0.915,1.33,1.63,1.87,0.332,0.531,-3.29 (inactive),0.526,-3.01 (inactive),-0.206 (inactive),1.53 (inactive),-0.355 (inactive),1.13,0.555,1.03,0.604,0.502
COc1ccc(C#Cc2ccc3c(c2)[C@]2(C(=O)N3)[C@H](c3ccc(OCCO)cc3)N3[C@H](c4ccccc4)[C@H](c4ccccc4)OC(=O)[C@H]3[C@@H]2C(=O)N2CCc3cc(OC)c(OC)cc3C2)cc1,0.78,1.18,0.946,0.532,1.44,1.49,-1.14,1.17,0.863,-0.922 (inactive),1.04,-0.632 (inactive),-0.221 (inactive),0.478 (inactive),0.198 (inactive),1.83,-0.308,0.394,0.722,2.15
CCN(CC)c1ccc(N2CC=CC34O[C@@H]5C=CCCOC(=O)C5[C@H]3C(=O)N(CCO)[C@@H]4C2=O)cc1 (stereo not given in full),-0.827,-1.74,-0.491,-1.21,-0.722,-1.01,0.108,-1,-0.553,-0.643 (inactive),-0.546,-0.055 (inactive),-0.167 (inactive),0.191 (inactive),0.0371 (inactive),-1.02,-0.163,-0.894,-1.42,-0.0352
O=C(N1CCOCC1)[C@@]1(CCS(=O)(=O)c2ccccc2)N=C(c2ccc(OCCCO)cc2)O[C@H]1c1ccccc1,3.23,1.25,0.919,1,1.25,0.162,0.584,-0.415,1.29,-0.0763 (inactive),0.465,-1.48 (inactive),0.201 (inactive),0.0127 (inactive),-0.0526 (inactive),2.39,0.3,0.411,0.767,-0.514
Cc1ccccc1C(O)C1C=CC2C(=O)N(c3ccccc3)C(=O)C2N1Nc1ccc([N+](=O)[O-])cc1 (stereo not given),1.48,1.21,0.533,1.01,1.23,1.06,-0.752,0.0122,0.515,1.18 (inactive),-0.0078,-0.52 (inactive),-0.35 (inactive),0.78 (inactive),0.598 (inactive),1.77,0.3,0.992,0.593,0.176
COc1ccc([Si](C)(C)[C@H]2[C@H](CC(=O)N3Cc4ccccc4C[C@H]3CO)O[C@@]3(C(=O)N(Cc4ccc(N5C(=O)c6cccc7cccc5c67)cc4)c4ccccc43)[C@@H]2C)cc1,0.33,1.15,1.28,0.405,1.07,1.37,1.34,1.01,0.237,0.0376 (inactive),-0.108,-4.09 (inactive),-0.67 (inactive),1.04 (inactive),-1.35 (inactive),0.294,0.0102,-0.0784,0.837,1.66
COc1cc(NN2C(C(O)c3cc(OC)c(OC)c(OC)c3)C=CC3C(=O)N(c4ccccc4)C(=O)C32)cc(OC)c1OC (stereo not given),1.41,1.27,0.6,1.04,1.28,1.56,-0.609,0.133,0.848,-0.771 (inactive),0.582,-2.99 (inactive),-0.24 (inactive),0.243 (inactive),-0.0967 (inactive),1.8,0.867,-0.152,0.816,-0.317
C=C[C@H](C)[C@H](OC(=O)Nc1ccc(OC)cc1)c1ccc(OCCO)cc1,-0.489,-0.653,0.0457,-0.909,-0.617,-0.0943,0.927,-0.431,-0.647,-6.74 (inactive),-0.423,-2.77 (inactive),0.133 (inactive),4.89 (inactive),0.0618 (inactive),-0.911,-0.314,0.763,0.0508,0.261
CC(C)C(=C=CC[C@H](O)c1cccc(OCCO)c1)CCO,-0.0157,-0.374,0.107,-1,0.277,0.138,0.346,0.67,0.108,0.371 (inactive),0.299,-1.25 (inactive),-0.461 (inactive),6.6 (inactive),-0.253 (inactive),-0.669,-0.224,-0.513,0.15,0.688
CO[C@H]1O[C@H](CO)[C@@H](OC(=O)Nc2cccc(F)c2)[C@H](OC(=O)Nc2ccccc2-c2ccccc2)[C@H]1OC(=O)Nc1ccccc1-c1ccccc1,2.69,1.28,0.55,0.986,1.32,1.5,-0.498,1.14,0.474,0.372 (inactive),0.828,-5.99 (inactive),0.0177 (inactive),0.951 (inactive),-0.986 (inactive),0.379,0.208,0.937,0.663,1.23
Cc1ccc(S[C@]2(C(=O)NC(C)C)CC(=O)N(Cc3ccccc3Cl)[C@@H]2c2ccc(CO)cc2)cc1,0.568,0.424,-0.092,0.54,-0.568,-1.27,-0.718,-1.56,0.762,-0.426 (inactive),-0.323,-2.67 (inactive),-0.141 (inactive),-0.295 (inactive),0.506 (inactive),-1.03,-0.149,-2.93,-1.86,-0.761
